This is a sample that favours compounds with a hit; in the whole collection about 17% have one here.
TDP1 cell CPT – growth inhibition of DT40 Tdp1-/-;hTDP1 cells with camptothecin (screen for TDP1 inhibitors); chicken DT40 Tdp1-/-;hTDP1 cells + 20 nM CPT, ATP luminescence, 48 h; Potency, µM (doses to about 46.2 µM), actives largely listed as inhibitors; 420,000 compounds, 12% hits; AID 686979; further: nearly all actives have a fitted effect of over 55% in size
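Chicken DT40 Tdp1-/- cells stably complemented with human TDP1 were seeded at 400 cells/well in medium containing 20 nM camptothecin, exposed to pin-transferred compounds, and grown at 37 °C for at least 48 hr. Viability was read as ATP luminescence.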
DT40 TDP1 no CPT – qHTS for Inhibitors of human tyrosyl-DNA phosphodiesterase 1 (TDP1): qHTS in cells in absence of CPT | DT40 Tdp1-/- hTDP1 cells, no CPT, ATP luminescence, 48 h | Potency, µM (series often up to 46.2 µM), hits mostly inhibitors | 420,000 compounds, 15% hits; further: nearly all actives have a fitted effect of over 55% in size
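Growth kinetics read by CellTiter-Glo luminescence after ≥48 hr at 37 °C. Cells: DT40 Tdp1-/- stably carrying human TDP1, 400 per well, compound exposure in the absence of CPT (DMSO vehicle).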
ClpP mod – qHTS Assay for Activators of ClpP | ATP-dependent Clp protease proteolytic subunit (Bacillus subtilis (strain 168)), P80244 | 340,000 compounds, 1.9% hits | AID 651965, 2013 | purified B. subtilis ClpP, FRET peptide cleavage, 20 min | Potency, µM (titrated, usually from 57.5 µM); active means well fitted falling curve with a large enough effect; inconclusive means small, poorly fitted or top-dose-only effect; inactive means no such curve, though single readings can be large or run the other way; further: the source files actives as falling curves though it sought activators and does not explain the sign; nearly all actives have a fitted effect of over 65% in size
Target sequence (P80244 whole entry, looked up): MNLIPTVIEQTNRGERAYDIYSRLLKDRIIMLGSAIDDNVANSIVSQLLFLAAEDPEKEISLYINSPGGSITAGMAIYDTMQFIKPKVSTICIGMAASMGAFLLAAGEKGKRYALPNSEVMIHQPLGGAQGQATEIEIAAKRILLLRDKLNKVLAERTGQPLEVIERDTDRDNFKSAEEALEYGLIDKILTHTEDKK
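FRET quenching reversal measured ClpP activation: 10 microg/mL B. subtilis ClpP at pH 8 with the FRET-FV decapeptide, read at 430 nm after 320 nm excitation. The 20-min minus 0-min signal was scaled between DMSO/no-enzyme wells and ADEP (5.8 microM final).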
TDP1 inh – TDP1 (human) enzyme inhibition; 350,000 compounds, 0.28% hits; Potency, µM (series often up to 130 µM), actives largely listed as inhibitors; recombinant TDP1, AlphaScreen DNA substrate cleavage; further: nearly all actives have a fitted effect of over 40% in size
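Tdp1 1 nM final; 15 min RT w/ cpd; substrate 15 nM, 5 min; beads 10 ug/ml, 10 min; AlphaScreen read. Neg ctrl: no enzyme.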
A number is an active result; [ ] = remark or other dose. Unless noted, the call rests on the fitted dose curve; in most records, active means well fitted curve in the direction sought with a large enough effect; inconclusive means small, poorly fitted or top-dose-only effect, or another doubt; inactive means no such curve, though single readings can be large; an effect the other way counts as inactive or inconclusive.

Results for CCCCC/C=C\C/C=C\C/C=C\C/C=C\CCCC(=O)O[C@@H](CO)COC(=O)CCCCCCCCCCCCCCCCC ?
TDP1 cell CPT: inactive[4.12 µM]; DT40 TDP1 no CPT: inactive[4.12 µM]; TDP1 inh: inactive

What do the screens show for `O=C(Nc1ccc2c(c1)OCCO2)C(CCc1ccccc1)N1CCC(Cc2ccccc2)CC1` (configuration not stated)?
TDP1 cell CPT: inconclusive; DT40 TDP1 no CPT: 16.4µM; ClpP mod: inactive

What do the screens show for `COC(=O)c1c(N)n(-c2ccc(NC(C)=O)cc2)c2nc3ccccc3nc12`?
TDP1 cell CPT: 23µM; DT40 TDP1 no CPT: 21µM; ClpP mod: inconclusive; TDP1 inh: inactive

What do the screens show for `COc1cc(C=O)c([N+](=O)[O-])cc1OC`?
TDP1 inh: inactive

Results for COc1ccccc1C(c1nnnn1Cc1ccccc1)N1CCN(C2CCCC2)CC1 (configuration not stated) ?
TDP1 cell CPT: inconclusive; DT40 TDP1 no CPT: inconclusive; ClpP mod: inactive; TDP1 inh: inactive

Results for COCC(C)n1c(C)cc(C(=O)CSc2nnc(N)s2)c1C (configuration not stated) ?
TDP1 cell CPT: inconclusive; DT40 TDP1 no CPT: inconclusive; ClpP mod: inactive; TDP1 inh: inactive

How did N#CCCn1c(=O)c(-c2ccc(F)cc2)nc2cnc(N3CCNCC3)nc21 do in these assays?
TDP1 cell CPT: inconclusive; DT40 TDP1 no CPT: 21µM

What do the screens show for `CSCc1c(C(=O)Nc2ccc3c(c2)OCO3)oc2ccccc12`?
TDP1 cell CPT: inactive; DT40 TDP1 no CPT: inconclusive

What do the screens show for `O=C(NN=Cc1ccc2c(c1)OCO2)NN=Cc1ccc2c(c1)OCO2`?
TDP1 cell CPT: inactive; DT40 TDP1 no CPT: inconclusive

How did Cc1oc2c(c1C(=O)N1CCC(C)CC1)C(=O)c1ccccc1C2=O do in these assays?
TDP1 cell CPT: 7.3µM; DT40 TDP1 no CPT: 12µM; ClpP mod: inactive; TDP1 inh: inactive

What do the screens show for `CN(C)c1ncc2ncc(=O)n(Cc3cccs3)c2n1`?
TDP1 cell CPT: inconclusive; DT40 TDP1 no CPT: 20.6µM

What do the screens show for `C/C(=N\Nc1cc(N2CCOCC2)nc(C)n1)c1cccc([N+](=O)[O-])c1`?
TDP1 cell CPT: 16µM; DT40 TDP1 no CPT: 10µM; ClpP mod: inactive; TDP1 inh: inactive

What do the screens show for `CC(=O)Nc1cccc(-c2cc(NC(C)=O)c3ncc(-c4cccc(C(C)=O)c4)n3c2)c1`?
TDP1 cell CPT: 23µM; DT40 TDP1 no CPT: 10µM; ClpP mod: inactive

How did CCOc1ccc(CCNS(=O)(=O)c2c(C)n[nH]c2C)cc1OCC do in these assays?
TDP1 cell CPT: 21µM; DT40 TDP1 no CPT: inactive; ClpP mod: inactive; TDP1 inh: inactive

What do the screens show for `CCCCC(CC)C(=O)O` (configuration not stated)?
TDP1 cell CPT: inactive; DT40 TDP1 no CPT: inactive; ClpP mod: inactive; TDP1 inh: inactive

Results for COC(=O)CN(c1cc(Cl)ccc1OC)S(=O)(=O)c1ccc(C)cc1 ?
TDP1 cell CPT: inconclusive; DT40 TDP1 no CPT: 18µM; TDP1 inh: inactive

What do the screens show for `COc1ccc(S(=O)(=O)N2CCOCC2)cc1C(=O)N(C)Cc1ccccc1F`?
TDP1 cell CPT: inactive; DT40 TDP1 no CPT: inactive; ClpP mod: inactive; TDP1 inh: inactive

How did Cc1ccccc1N(C)S(=O)(=O)c1ccc2[nH]cc(C(=O)NCC3CCCO3)c(=O)c2c1 (configuration not stated) do in these assays?
TDP1 cell CPT: inconclusive; DT40 TDP1 no CPT: inconclusive; ClpP mod: 32µM; TDP1 inh: inactive

How did O=C(Nc1nccs1)[C@@H]1CC=C[C@@H]2CCN(Cc3ccccc3)C(=O)[C@@H]21 do in these assays?
TDP1 cell CPT: inconclusive; DT40 TDP1 no CPT: inconclusive; ClpP mod: inactive

Results for COC(=O)c1c(C(=O)OC)c(-c2ccc(OC)cc2)n2c1CS(=O)(=O)C2 ?
TDP1 cell CPT: inactive; DT40 TDP1 no CPT: inactive; ClpP mod: inactive

How did Cc1ccc(Cn2nc(C)c(NC(=O)c3cc(-c4ccc5c(c4)OCO5)on3)c2C)cc1 do in these assays?
TDP1 cell CPT: 16µM; DT40 TDP1 no CPT: inconclusive; ClpP mod: inactive; TDP1 inh: inactive

What do the screens show for `COc1cc(SC)ccc1C(=O)OC(C)C(=O)Nc1ccc(NC(C)=O)cc1` (configuration not stated)?
TDP1 cell CPT: inactive; DT40 TDP1 no CPT: inconclusive; TDP1 inh: inactive

Results for Cc1ccc(CNC(=O)CSc2c3c(nc4ccc(Cl)cc24)CCCC3)cc1 ?
TDP1 cell CPT: inconclusive; DT40 TDP1 no CPT: inconclusive; ClpP mod: inactive; TDP1 inh: inactive

How did COc1ccc(O)c(CN2CC3CCC(CC3)C2)c1 do in these assays?
TDP1 cell CPT: 23µM; DT40 TDP1 no CPT: inconclusive; ClpP mod: inactive

How did CCOC(=O)CN1CCC(C2(c3cc4ccccc4[nH]3)OCCO2)CC1 do in these assays?
TDP1 cell CPT: inactive; DT40 TDP1 no CPT: inactive; ClpP mod: inactive

How did O=C1CC[C@@H](C(=O)O)N1 do in these assays?
TDP1 cell CPT: inactive; DT40 TDP1 no CPT: inactive; ClpP mod: inactive; TDP1 inh: inactive

What do the screens show for `Cc1nc(Nc2cccc(O)c2)c2c3c(sc2n1)CCC3`?
TDP1 cell CPT: 18µM; DT40 TDP1 no CPT: 21µM

How did Cc1ccc(S(=O)(=O)N[C@@H](Cc2ccccc2)C(=O)CCl)cc1 do in these assays?
TDP1 cell CPT: 2.59µM; DT40 TDP1 no CPT: 5.17µM; ClpP mod: inactive; TDP1 inh: inactive

How did COc1ccc(CN(C)S(=O)(=O)c2nnc(NC(=O)c3cccc(C)c3)s2)cc1OC do in these assays?
TDP1 cell CPT: inactive; DT40 TDP1 no CPT: inactive; ClpP mod: inactive; TDP1 inh: inactive

What do the screens show for `CCOC(=O)c1ccc(NC(=O)c2oc3c(c2C)-c2nn(Cc4ccccc4Cl)cc2CC3)cc1`?
TDP1 cell CPT: 20.6µM; DT40 TDP1 no CPT: 20.6µM; ClpP mod: inconclusive; TDP1 inh: inactive

Results for O=C1Nc2ccccc2-n2nnnc2C1N1CCN(c2ccc(F)cc2)CC1 (configuration not stated) ?
TDP1 cell CPT: inactive; DT40 TDP1 no CPT: inconclusive; ClpP mod: inactive

Results for O=C(/C=C/c1ccncc1)c1ccc2c(c1)OCCO2 ?
TDP1 cell CPT: inconclusive; DT40 TDP1 no CPT: 14.6µM; TDP1 inh: inactive

What do the screens show for `CCc1ccc(NC(=O)C(=O)NCC2CCCN2S(=O)(=O)c2cccs2)cc1` (configuration not stated)?
TDP1 cell CPT: 18.4µM; DT40 TDP1 no CPT: 14.6µM; ClpP mod: inactive; TDP1 inh: inactive

Results for Cc1ccc2cc3cc(C(=O)NCCCN4CCCC4=O)oc3nc2c1 ?
TDP1 cell CPT: inactive; DT40 TDP1 no CPT: inactive; ClpP mod: inactive; TDP1 inh: inactive

What do the screens show for `CCc1c(-c2cccc(OC)c2)ncn1Cc1cccc(-c2ccccc2)c1`?
TDP1 cell CPT: 6.5µM; DT40 TDP1 no CPT: 8.2µM; ClpP mod: inconclusive

Results for CNCCCC1Sc2ccccc2Oc2ccccc21 (configuration not stated) ?
TDP1 cell CPT: inconclusive; DT40 TDP1 no CPT: 15µM; ClpP mod: inactive; TDP1 inh: inactive

Source: PubChem BioAssay
